Measured values from PubChem BioAssay (NCI).
Compounds without any hit were thinned out: in the full panel of roughly 79,000, 15% have a hit. Calls of active or inactive are those of the source. Cut-off read from the data, not from the text of the source: active = growth inhibition above about 70%; inactive = the rest.

Experiments:
[1] = NCI Yeast Anticancer Drug Screen. Data for the rad52 strain (AID 147);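 note: 0% = growth of vehicle-treated control cultures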; conditions: S. cerevisiae rad52 mutant growth inhibition, stronger effect = higher value
In short: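 Genetically altered yeast (DNA damage repair defect) treated with compound; inhibition calculated relative to vehicle.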

[2] = NCI Yeast Anticancer Drug Screen. Data for the wt1 strain (AID 149);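 note: 0% = growth of vehicle-treated wt1 cultures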; conditions: S. cerevisiae wt1 strain (SPY 50644) growth inhibition, stronger effect = higher value
In short: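 Readout: yeast growth inhibition, normalised to vehicle controls, in the wt1 strain exposed to test compounds.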

[3] = NCI Yeast Anticancer Drug Screen. Data for the rad50EPP+ strain (AID 151);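 note: 0% = growth of vehicle-treated control cultures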; conditions: S. cerevisiae rad50 mutant strain, stronger effect = higher value
In short: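 Strain rad50EPP+; compound exposure; % growth inhibition vs vehicle.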

[4] = NCI Yeast Anticancer Drug Screen. Data for the rad50 strain (AID 155);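 note: 0% = growth of vehicle-only cultures of the same strain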; conditions: S. cerevisiae rad50 strain growth inhibition, stronger effect = higher value
In short: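 Compounds were tested on a yeast strain with an engineered DNA damage repair alteration; the reported value is growth inhibition normalised to vehicle treatment.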

[5] = NCI Yeast Anticancer Drug Screen. Data for the mec2-1 strain (AID 157); conditions: S. cerevisiae mec2-1 strain, stronger effect = higher value
In short: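 Cells of the genetically defined mec2-1 yeast strain are incubated with test compound. Inhibition of growth is calculated against vehicle-treated controls.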

[6] = NCI Yeast Anticancer Drug Screen. Data for the rad14 strain (AID 159);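 note: 0% = growth of vehicle-treated control cultures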; conditions: S. cerevisiae rad14 strain growth inhibition, stronger effect = higher value
In short: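 Compound-treated yeast with a defined DNA-repair lesion; growth inhibition normalised to vehicle-treated cultures.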

[7] = NCI Yeast Anticancer Drug Screen. Data for the sgs1 mgt1 strain (AID 161);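 note: 0% = growth of cultures given vehicle only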; conditions: S. cerevisiae sgs1 mgt1 strain, stronger effect = higher value
In short: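 Read-out: growth inhibition vs vehicle controls. Cells: mutant yeast strain deficient in DNA damage repair.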

[8] = NCI Yeast Anticancer Drug Screen. Data for the CLN2oe strain (AID 163);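 note: 0% = growth of vehicle-only control cultures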; conditions: S. cerevisiae CLN2oe strain, stronger effect = higher value
In short: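 Strain altered in cell-cycle control, incubated with compound; growth compared to solvent-treated controls.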

[9] = NCI Yeast Anticancer Drug Screen. Data for the cln2 rad14 strain (AID 165);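 note: 0% = growth equal to vehicle treated cultures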; conditions: S. cerevisiae cln2 rad14 strain, stronger effect = higher value
In short: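 The screen exposed genetically defined yeast (cln2 rad14) to test compounds and scored growth inhibition relative to vehicle-treated controls.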

[10] = NCI Yeast Anticancer Drug Screen. Data for the bub3 strain (AID 167); conditions: S. cerevisiae bub3 mutant strain, stronger effect = higher value
In short: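 Growth of a checkpoint-deficient yeast mutant is measured after compound exposure. Values represent inhibition relative to vehicle.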

[11] = NCI Yeast Anticancer Drug Screen. Data for the wt2 strain (AID 169);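 note: 0% = growth of vehicle-treated yeast cultures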; conditions: S. cerevisiae wt2 strain growth inhibition, stronger effect = higher value
In short: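 Steps: yeast strain treated with compound; growth recorded; inhibition calculated relative to cultures given vehicle alone.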

[12] = NCI Yeast Anticancer Drug Screen. Data for the mlh1 strain (AID 171);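 note: 0% = growth of vehicle-treated control cultures of the same strain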; conditions: S. cerevisiae mlh1 strain growth inhibition, stronger effect = higher value
In short: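 Yeast screen: mutant strain plus compound, growth scored against vehicle control wells.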

[13] = NCI Yeast Anticancer Drug Screen. Data for the sgs1 strain (AID 173);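 note: 0% = growth of vehicle-only control cultures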; conditions: S. cerevisiae sgs1 mutant, stronger effect = higher value
In short: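 Inhibition of yeast growth served as the measure. The mutant strain was treated with each compound, and growth was normalised to cultures receiving vehicle alone.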

[14] = NCI Yeast Anticancer Drug Screen. Data for the mlh1 rad18 strain (AID 175); conditions: S. cerevisiae mlh1 rad18 strain growth inhibition, stronger effect = higher value
In short: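 Compound-treated yeast growth, normalised to vehicle controls. Strain bears defined DNA repair mutations.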

[15] = NCI Yeast Anticancer Drug Screen. Data for the rad18 strain (AID 177); conditions: S. cerevisiae rad18 mutant growth inhibition, stronger effect = higher value
In short: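 Inhibition values reflect reduced yeast growth compared with vehicle-treated controls, using a strain engineered with a DNA damage repair defect.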

[16] = at 5.0 µM (retest, dose inferred, filed as 0.5)
[17] = at 50.0 µM (retest, dose inferred, filed as 5.0)

Measured: growth inhibition

CN(N=O)c1ccc(/C=C/c2ccnc3ccccc23)cc1
inactive: [1]; at 1.2 µM 2% | [1]; at 3.7 µM 9% | [1]; at 11.0 µM 35% | [2]; at 1.2 µM 0% | [2]; at 3.7 µM 2% | [2]; at 11.0 µM 8% | [2]; at 33.0 µM 20% | [2]; at 100.0 µM 57% | [3]; at 1.2 µM 7% | [3]; at 3.7 µM 26% | [3]; at 11.0 µM 68% | [4]; at 1.2 µM 5% | [4]; at 3.7 µM 14% | [4]; [16] 23% | [4]; at 11.0 µM 42% | [5]; at 1.2 µM 3% | [5]; at 3.7 µM 5% | [5]; [16] 7% | [5]; at 11.0 µM 13% | [5]; at 33.0 µM 34% | [5]; [17] 32% | [5]; at 50.0 µM 42.5% | [6]; at 1.2 µM 3% | [6]; at 3.7 µM 3% | [6]; at 11.0 µM 10% | [6]; at 33.0 µM 24% | [7]; [16] 8% | [7]; [17] 43% | [7]; at 50.0 µM 47.3% | [8]; at 1.2 µM 3% | [8]; at 3.7 µM -4% | [8]; at 11.0 µM 5% | [8]; at 33.0 µM 15% | [8]; at 100.0 µM 56% | [9]; [16] -10% | [9]; [17] 12% | [9]; at 50.0 µM 19.6% | [10]; at 1.2 µM -3% | [10]; at 3.7 µM 3% | [10]; [16] 4% | [10]; at 11.0 µM 16% | [10]; at 33.0 µM 32% | [10]; [17] 25% | [10]; at 50.0 µM 37% | [10]; at 100.0 µM 68% | [11]; at 1.2 µM -4% | [11]; at 3.7 µM 1% | [11]; at 11.0 µM 7% | [11]; at 33.0 µM 28% | [12]; at 1.2 µM 3% | [12]; at 3.7 µM 5% | [12]; at 11.0 µM 13% | [12]; at 33.0 µM 31% | [13]; at 1.2 µM -2% | [13]; at 3.7 µM 3% | [13]; at 11.0 µM 10% | [13]; at 33.0 µM 55% | [14]; [16] 3% | [14]; [17] 68% | [15]; at 1.2 µM 0% | [15]; at 3.7 µM 2% | [15]; at 11.0 µM 16% | [15]; at 33.0 µM 55%
active: [1]; at 33.0 µM 85% | [1]; at 100.0 µM 96% | [3]; at 33.0 µM 90% | [3]; at 100.0 µM 98% | [4]; at 33.0 µM 89% | [4]; [17] 87% | [4]; at 50.0 µM 95.8% | [4]; at 100.0 µM 95% | [5]; at 100.0 µM 90% | [6]; at 100.0 µM 71% | [11]; at 100.0 µM 81% | [12]; at 100.0 µM 86% | [13]; at 100.0 µM 90% | [14]; at 50.0 µM 78.6% | [15]; at 100.0 µM 91%

CCOC(=O)C1=C(C)NC(C)=C(C(=O)OCC)C1c1ccc(C)cc1
active: [1]; at 33.0 µM 97% | [1]; at 100.0 µM 95% | [2]; at 33.0 µM 97% | [2]; at 100.0 µM 96% | [4]; at 33.0 µM 96% | [4]; at 50.0 µM 88.7% | [4]; at 100.0 µM 96% | [5]; at 33.0 µM 97% | [5]; at 50.0 µM 91.5% | [5]; at 100.0 µM 95% | [6]; at 33.0 µM 96% | [6]; at 100.0 µM 93% | [7]; [17] 75% | [7]; at 50.0 µM 91.8% | [8]; at 33.0 µM 96% | [8]; at 100.0 µM 95% | [9]; at 50.0 µM 90% | [10]; at 3.7 µM 78% | [10]; at 11.0 µM 91% | [10]; at 33.0 µM 97% | [10]; [17] 90% | [10]; at 50.0 µM 91.3% | [10]; at 100.0 µM 95% | [11]; at 33.0 µM 96% | [11]; at 100.0 µM 96% | [12]; at 33.0 µM 96% | [12]; at 100.0 µM 95% | [13]; at 33.0 µM 98% | [13]; at 100.0 µM 96% | [14]; [17] 79% | [14]; at 50.0 µM 90.2% | [15]; at 33.0 µM 96% | [15]; at 100.0 µM 96%
inactive: [1]; at 1.2 µM 27% | [1]; at 3.7 µM 43% | [1]; at 11.0 µM 64% | [2]; at 1.2 µM 28% | [2]; at 3.7 µM 19% | [2]; at 11.0 µM 57% | [3]; at 1.2 µM -21% | [3]; at 3.7 µM -27% | [3]; at 11.0 µM -25% | [3]; at 33.0 µM -13% | [3]; at 100.0 µM 27% | [4]; at 1.2 µM 30% | [4]; at 3.7 µM 31% | [4]; [16] -24% | [4]; at 11.0 µM 59% | [4]; [17] 21% | [5]; at 1.2 µM 27% | [5]; at 3.7 µM -6% | [5]; [16] -24% | [5]; at 11.0 µM 39% | [5]; [17] 7% | [6]; at 1.2 µM 17% | [6]; at 3.7 µM 14% | [6]; at 11.0 µM 69% | [7]; [16] -20% | [8]; at 1.2 µM 26% | [8]; at 3.7 µM 13% | [8]; at 11.0 µM 33% | [9]; [16] -31% | [9]; [17] 29% | [10]; at 1.2 µM 61% | [10]; [16] -13% | [11]; at 1.2 µM 5% | [11]; at 3.7 µM 7% | [11]; at 11.0 µM 53% | [12]; at 1.2 µM 8% | [12]; at 3.7 µM 9% | [12]; at 11.0 µM 55% | [13]; at 1.2 µM 15% | [13]; at 3.7 µM 21% | [13]; at 11.0 µM 66% | [14]; [16] -37% | [15]; at 1.2 µM -2% | [15]; at 3.7 µM -2% | [15]; at 11.0 µM 20%

OCCNCCOc1ccc(/C(=C(/Cl)c2ccccc2)c2ccccc2)cc1
inactive: [1]; at 1.2 µM -38% | [1]; at 3.7 µM -36% | [1]; at 11.0 µM -20% | [2]; at 1.2 µM -25% | [2]; at 3.7 µM -26% | [2]; at 11.0 µM -3% | [3]; at 1.2 µM -34% | [3]; at 3.7 µM -28% | [3]; at 11.0 µM -56% | [4]; at 1.2 µM 12% | [4]; at 3.7 µM 1% | [4]; [16] 40% | [4]; at 11.0 µM 29% | [5]; at 1.2 µM -28% | [5]; at 3.7 µM -32% | [5]; [16] 3% | [5]; at 11.0 µM -2%
active: [1]; at 33.0 µM 98% | [1]; at 100.0 µM 97% | [2]; at 33.0 µM 98% | [2]; at 100.0 µM 97% | [3]; at 33.0 µM 70% | [3]; at 100.0 µM 98% | [4]; at 33.0 µM 98% | [4]; [17] 98% | [4]; at 50.0 µM 87.1% | [4]; at 100.0 µM 97% | [5]; at 33.0 µM 98% | [5]; [17] 99% | [5]; at 50.0 µM 94.3%
